In PubChem BioAssay (EPA / NIEHS):
Results filed as inconclusive are left out. Activity calls are given as the source filed them. Rule for the calls, unless noted: active = hit-call score of the fitted dose curve at least 0.9, where 1 is the maximum; inactive = score below 0.9.

Key:
[1] = ATG_NFI_CIS: Attagene CIS-FACTORIAL HepG2 Assay for human Nuclear Factor I (NFI) (AID 2282989); details: HepG2 cis-regulatory reporter, NFI response element transcription; actives raise or lower the signal
In short: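 Reporter transcription driven by endogenous transcription factors in HepG2 cells; 24 h treatment. Quantitation by labelled RT-PCR fragments on capillary electrophoresis, gain- or loss-of-signal relative to DMSO.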

[2] = target: Myc proto-oncogene protein (Homo sapiens) (UniProt P01106); assay: ATG_Myc_CIS: Attagene CIS-FACTORIAL HepG2 Assay for human Myelocytomatosis (Myc) Proto-Oncogene Transcription Factor (AID 2282990); details: HepG2, Attagene cis-reporter transcription factor activity; actives raise or lower the signal
Chain of Myc proto-oncogene protein (Homo sapiens) (P01106 whole entry, looked up): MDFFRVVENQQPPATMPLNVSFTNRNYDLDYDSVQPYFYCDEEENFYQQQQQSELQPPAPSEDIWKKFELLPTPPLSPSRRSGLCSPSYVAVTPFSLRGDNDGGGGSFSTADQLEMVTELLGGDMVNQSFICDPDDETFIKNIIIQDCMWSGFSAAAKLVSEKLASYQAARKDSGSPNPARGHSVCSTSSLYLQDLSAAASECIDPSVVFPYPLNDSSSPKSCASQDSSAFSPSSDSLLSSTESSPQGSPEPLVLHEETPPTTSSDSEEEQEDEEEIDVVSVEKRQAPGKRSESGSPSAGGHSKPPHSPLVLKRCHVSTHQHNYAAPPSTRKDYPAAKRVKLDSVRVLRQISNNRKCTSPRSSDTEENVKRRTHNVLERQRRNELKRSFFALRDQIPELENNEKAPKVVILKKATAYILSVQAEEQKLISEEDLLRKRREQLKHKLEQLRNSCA
In short: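 HepG2, transient MRTU transfection (cis promoters, endogenous TFs); 24 h dosing; TriZol RNA → oligo(dT) RT → PCR → 6-FAM primer extension → HpaI cut → CE. Bidirectional fit vs DMSO.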

[3] = ATG_NF_kB_CIS: Attagene CIS-FACTORIAL HepG2 Assay for human Nuclear Factor Kappa B (NF-kB) (AID 2282991); details: HepG2 Attagene cis-factorial NF-kB reporter mRNA; actives raise or lower the signal
In short: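 HepG2, transient multi-reporter transfection, cis promoter elements (endogenous TFs). 24 h exposure. Total RNA → RT → PCR → 6-FAM label → HpaI → CE. Gain/loss vs DMSO.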

[4] = ATG_NRF2_ARE_CIS: Attagene CIS-FACTORIAL HepG2 Assay for human Nuclear Factor Erythroid 2 Related Factor 2 (NFR2) response to Antioxidant Response Elements (ARE) (AID 2282992); details: HepG2 Attagene ARE/NRF2 reporter, transcription factor activity; actives raise or lower the signal;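 for AC50: reporter mRNA level measured by RT-PCR and capillary electrophoresis fluorescence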
In short: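 HepG2 cells transiently transfected with multiplexed cis-element reporter constructs, 24 h after chemical dosing; reporter mRNA quantified by RT-PCR, fluorescent primer extension, HpaI digestion and capillary electrophoresis. Bidirectional fit relative to DMSO.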

[5] = ATG_Oct_MLP_CIS: Attagene CIS-FACTORIAL HepG2 Assay for human Octamer-Binding Transcription Factor (Oct) (AID 2282993); details: HepG2 Attagene cis-factorial Oct reporter, mRNA; actives raise or lower the signal
In short: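 Transfected HepG2 cells, 24 h treatment. Reporter mRNA quantified by RT-PCR–capillary electrophoresis; bidirectional fitting against DMSO.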

[6] = target: Cellular tumor antigen p53 (Homo sapiens) (UniProt P04637); assay: ATG_p53_CIS: Attagene CIS-FACTORIAL HepG2 Assay for human p53 Transcription Factor (AID 2282994); details: HepG2 p53 cis-element reporter, Attagene mRNA; actives raise or lower the signal
Chain of Cellular tumor antigen p53 (Homo sapiens) (P04637 whole entry, looked up): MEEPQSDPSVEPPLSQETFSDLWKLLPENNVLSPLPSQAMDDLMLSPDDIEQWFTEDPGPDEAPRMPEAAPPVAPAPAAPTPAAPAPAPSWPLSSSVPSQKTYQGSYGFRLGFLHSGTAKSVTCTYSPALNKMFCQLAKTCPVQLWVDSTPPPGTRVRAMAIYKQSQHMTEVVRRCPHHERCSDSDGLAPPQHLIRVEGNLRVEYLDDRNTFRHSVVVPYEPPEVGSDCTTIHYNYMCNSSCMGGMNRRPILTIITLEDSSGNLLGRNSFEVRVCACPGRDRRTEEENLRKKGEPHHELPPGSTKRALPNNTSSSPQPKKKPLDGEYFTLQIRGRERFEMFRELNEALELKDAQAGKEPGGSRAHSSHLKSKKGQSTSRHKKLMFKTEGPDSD
In short: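 HepG2 cells transiently transfected with cis-regulated multiple reporter transcription units, dosed 24 h. Reporter mRNA measured by RT-PCR, 6-FAM primer extension, HpaI digestion and capillary electrophoresis; bidirectional fit relative to DMSO.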

[7] = BSK_3C_TissueFactor: BioMAP Diversity Plus: 3C Assay for Tissue Factor Biomarker Activity (AID 2282997); details: BioMAP 3C HUVEC, tissue factor biomarker readout; actives raise or lower the signal
In short: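 Dosing of human umbilical vein endothelial cells preceded a 24 h incubation. Tissue Factor was then read by ELISA, with increases and decreases both scored relative to DMSO controls.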

[8] = BSK_3C_uPAR: BioMAP Diversity Plus: 3C Assay for Urokinase-type plasminogen activator receptor (uPAR) Biomarker Activity (AID 2282998); details: BioMAP 3C HUVEC, uPAR biomarker ELISA; actives raise or lower the signal
In short: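 Readout: ELISA for surface uPAR. System: human umbilical vein endothelial primary cells, 24 h after chemical exposure. Analysis: bidirectional fit, DMSO baseline.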

[9] = BSK_3C_VCAM1: BioMAP Diversity Plus: 3C Assay for Vascular cell adhesion molecule 1 (VCAM1) Biomarker Activity (AID 2282999); details: BioMAP 3C HUVEC, VCAM1 ELISA, cytokine-stimulated; actives raise or lower the signal
In short: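 Endothelial cells from human umbilical vein are treated with test chemical. At 24 h, VCAM-1 is measured by ELISA, and responses in either direction are fitted relative to DMSO.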

[10] = BSK_4H_Eotaxin3: BioMAP Diversity Plus: 4H Assay for Eotaxin 3 Biomarker Activity (AID 2283000); details: primary human endothelial cells (HUVEC); actives raise or lower the signal
In short: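 Human umbilical vein endothelial cells (BSK_4H system) dosed with test chemical; Eotaxin-3 (CCL26) measured by ELISA 24 h after dosing. Bidirectional curve fitting relative to DMSO negative control as baseline.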

[11] = target: human Peroxisome Proliferator-activated Receptor delta (PPARd), PPARD (gene 5467) (UniProt Q03181); assay: ATG_PPARd_TRANS: Attagene TRANS-FACTORIAL HepG2 Assay for human Peroxisome Proliferator-activated Receptor delta (PPARd) (AID 2283002; active = hit-call score of the fitted dose curve at least 0.9, where 1 is the maximum)
Chain of human Peroxisome Proliferator-activated Receptor delta (PPARd), PPARD (gene 5467) (Q03181 whole entry, looked up, the tested form may be a part): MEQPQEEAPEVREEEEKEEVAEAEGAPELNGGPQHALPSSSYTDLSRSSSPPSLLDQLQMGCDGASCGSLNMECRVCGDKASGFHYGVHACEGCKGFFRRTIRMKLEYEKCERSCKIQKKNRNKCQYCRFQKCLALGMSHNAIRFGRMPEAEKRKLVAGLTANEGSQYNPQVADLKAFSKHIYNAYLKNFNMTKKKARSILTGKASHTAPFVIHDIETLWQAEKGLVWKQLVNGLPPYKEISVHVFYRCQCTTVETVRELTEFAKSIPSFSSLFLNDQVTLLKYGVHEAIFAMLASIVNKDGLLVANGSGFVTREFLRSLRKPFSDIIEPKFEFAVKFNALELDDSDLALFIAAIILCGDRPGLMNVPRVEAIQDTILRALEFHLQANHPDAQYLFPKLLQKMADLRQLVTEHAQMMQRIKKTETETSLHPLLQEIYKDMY
In short: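 Transient HepG2 transfection (multiple GAL4-UAS RTUs, chimeric receptor-Gal4); 24 h dosing; total RNA → oligo(dT) RT → PCR → 6-FAM primer extension → HpaI cut → CE. Positive direction vs DMSO.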

[12] = read-out: Intercellular Adhesion Molecule 1 (ICAM1), ICAM1 (gene 3383); assay: BSK_3C_ICAM1: BioMAP Diversity Plus: 3C Assay for Intercellular Adhesion Molecule 1 (ICAM1) Biomarker Activity (AID 2283003); details: primary human endothelial cells (HUVEC); actives raise or lower the signal
In short: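 ICAM-1 levels measured by ELISA after HUVEC cultures in the 3C system had been dosed for 24 h. Gain or loss of signal relative to DMSO was fitted in both directions.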

[13] = target: human Retinoic Acid Receptor beta (RARb), RARB (gene 5915) (UniProt P10826); assay: ATG_RARb_TRANS: Attagene TRANS-FACTORIAL HepG2 Assay for human Retinoic Acid Receptor beta (AID 2283004; active = hit-call score of the fitted dose curve at least 0.9, where 1 is the maximum)
Chain of human Retinoic Acid Receptor beta (RARb), RARB (gene 5915) (P10826 whole entry, looked up, the tested form may be a part): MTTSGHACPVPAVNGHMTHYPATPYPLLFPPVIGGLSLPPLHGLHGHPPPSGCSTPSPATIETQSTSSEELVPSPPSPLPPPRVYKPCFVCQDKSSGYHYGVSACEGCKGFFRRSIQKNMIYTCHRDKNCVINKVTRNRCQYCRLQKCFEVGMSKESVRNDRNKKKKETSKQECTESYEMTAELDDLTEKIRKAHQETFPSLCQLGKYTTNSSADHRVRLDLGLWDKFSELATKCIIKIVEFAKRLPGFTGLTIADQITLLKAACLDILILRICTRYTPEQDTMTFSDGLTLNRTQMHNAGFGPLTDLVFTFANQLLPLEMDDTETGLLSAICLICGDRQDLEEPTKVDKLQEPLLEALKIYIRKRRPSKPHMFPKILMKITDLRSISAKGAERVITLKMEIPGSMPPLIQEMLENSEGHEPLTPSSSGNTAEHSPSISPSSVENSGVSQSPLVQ
In short: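 Induction of reporter mRNA from a chimeric RARb-Gal4 construct was measured by RT-PCR, FAM labelling, HpaI digestion and capillary electrophoresis. Measurements followed 24 h compound treatment of transiently transfected human HepG2 liver cells, with DMSO as baseline.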

[14] = BSK_3C_Proliferation: Cell Proliferation Assessment in the BioMAP Diversity Plus: 3C Assay (AID 2283006); details: primary human endothelial cells (HUVEC);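 for AC50: potency may reflect either rise or fall in cell number versus DMSO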
In short: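 Read-out is total protein by SRB absorbance at 560 nm, taken as a proxy for relative cell number. Primary human umbilical vein endothelium cultured below confluence was dosed for 48 h, TCA-fixed and SRB-stained; curves were fitted bidirectionally versus DMSO.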

[15] = target: Nuclear receptor subfamily 1 group I member 2 (Homo sapiens) (UniProt O75469); assay: ATG_PXR_TRANS: Attagene TRANS-FACTORIAL HepG2 Assay for human Pregnane X Receptor (PXR) (AID 2283008; active = hit-call score of the fitted dose curve at least 0.9, where 1 is the maximum)
Chain of Nuclear receptor subfamily 1 group I member 2 (Homo sapiens) (O75469 whole entry, looked up, the tested form may be a part): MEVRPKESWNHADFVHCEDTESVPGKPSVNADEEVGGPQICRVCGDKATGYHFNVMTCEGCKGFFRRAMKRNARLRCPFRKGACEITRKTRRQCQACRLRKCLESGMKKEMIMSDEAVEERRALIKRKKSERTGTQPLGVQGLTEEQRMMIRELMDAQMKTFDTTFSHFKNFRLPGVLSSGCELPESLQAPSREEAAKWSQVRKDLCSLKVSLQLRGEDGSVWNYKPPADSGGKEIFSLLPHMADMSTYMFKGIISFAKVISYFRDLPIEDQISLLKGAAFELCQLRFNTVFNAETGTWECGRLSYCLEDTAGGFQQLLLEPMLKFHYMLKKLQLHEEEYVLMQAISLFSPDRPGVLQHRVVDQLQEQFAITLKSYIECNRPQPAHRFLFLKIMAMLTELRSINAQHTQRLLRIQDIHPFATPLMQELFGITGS
In short: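 HepG2 cells transiently transfected with GAL4-UAS reporter units and PXR-Gal4 chimera, exposed 24 h. Reporter mRNA quantified by RT-PCR, fluorescent labelling, HpaI digestion and capillary electrophoresis; gain of signal vs DMSO.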

[16] = target: human RAR-related Orphan Receptor gamma (RORg), RORC (gene 6097) (UniProt P51449); assay: ATG_RORg_TRANS: Attagene TRANS-FACTORIAL HepG2 Assay for human RAR-related Orphan Receptor gamma (RORg) (AID 2283011; active = hit-call score of the fitted dose curve at least 0.9, where 1 is the maximum)
Chain of human RAR-related Orphan Receptor gamma (RORg), RORC (gene 6097) (P51449 whole entry, looked up, the tested form may be a part): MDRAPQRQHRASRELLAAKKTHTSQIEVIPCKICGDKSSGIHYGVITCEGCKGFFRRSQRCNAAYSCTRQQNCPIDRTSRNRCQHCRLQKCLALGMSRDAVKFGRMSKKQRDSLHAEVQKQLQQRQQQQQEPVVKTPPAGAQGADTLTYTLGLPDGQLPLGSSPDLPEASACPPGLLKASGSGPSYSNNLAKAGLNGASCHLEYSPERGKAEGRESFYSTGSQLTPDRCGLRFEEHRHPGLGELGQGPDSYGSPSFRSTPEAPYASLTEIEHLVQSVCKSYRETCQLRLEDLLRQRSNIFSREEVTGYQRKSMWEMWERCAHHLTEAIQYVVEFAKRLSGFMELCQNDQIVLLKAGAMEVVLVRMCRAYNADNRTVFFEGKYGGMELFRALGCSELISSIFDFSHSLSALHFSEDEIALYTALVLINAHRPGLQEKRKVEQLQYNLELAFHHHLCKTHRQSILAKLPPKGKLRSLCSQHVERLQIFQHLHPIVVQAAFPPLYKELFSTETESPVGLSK
In short: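 Reporter transcripts from a transfected RORg-GAL4 chimera in HepG2 cells were quantified 24 h after dosing by RT-PCR, 6-FAM labelling, HpaI digestion and capillary electrophoresis; increases over DMSO baseline were fitted.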

[17] = target: human Retinoic Acid Receptor gamma (RARg), RARG (gene 5916) (UniProt P13631); assay: ATG_RARg_TRANS: Attagene TRANS-FACTORIAL HepG2 Assay for human Retinoic Acid Receptor gamma (RARg) (AID 2283009; active = hit-call score of the fitted dose curve at least 0.9, where 1 is the maximum)
Chain of human Retinoic Acid Receptor gamma (RARg), RARG (gene 5916) (P13631 whole entry, looked up): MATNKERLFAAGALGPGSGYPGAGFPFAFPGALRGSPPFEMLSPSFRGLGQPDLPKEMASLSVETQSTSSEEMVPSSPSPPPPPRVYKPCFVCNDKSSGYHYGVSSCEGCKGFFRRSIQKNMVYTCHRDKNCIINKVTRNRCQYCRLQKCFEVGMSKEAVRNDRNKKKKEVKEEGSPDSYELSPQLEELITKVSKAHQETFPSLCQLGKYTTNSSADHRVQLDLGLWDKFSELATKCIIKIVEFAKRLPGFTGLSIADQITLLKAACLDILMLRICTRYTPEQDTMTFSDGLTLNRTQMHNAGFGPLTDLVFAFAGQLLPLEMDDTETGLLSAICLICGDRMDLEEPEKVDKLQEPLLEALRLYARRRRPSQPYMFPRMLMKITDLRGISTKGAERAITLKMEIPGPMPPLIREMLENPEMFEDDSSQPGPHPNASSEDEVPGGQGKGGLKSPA
In short: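 Transient transfection of HepG2 with multi-reporter constructs, then 24 h chemical treatment. Total RNA isolated, reverse-transcribed, PCR-amplified, fluorescently labelled and resolved by capillary electrophoresis; activity scored as mRNA induction versus DMSO.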

[18] = target: Peroxisome proliferator-activated receptor gamma (Homo sapiens) (UniProt P37231); assay: ATG_PPARg_TRANS: Attagene TRANS-FACTORIAL HepG2 Assay for human Peroxisome Proliferator-activated Receptor-gamma (PPARg) (AID 2283007; active = hit-call score of the fitted dose curve at least 0.9, where 1 is the maximum)
Chain of Peroxisome proliferator-activated receptor gamma (Homo sapiens) (P37231 whole entry, looked up): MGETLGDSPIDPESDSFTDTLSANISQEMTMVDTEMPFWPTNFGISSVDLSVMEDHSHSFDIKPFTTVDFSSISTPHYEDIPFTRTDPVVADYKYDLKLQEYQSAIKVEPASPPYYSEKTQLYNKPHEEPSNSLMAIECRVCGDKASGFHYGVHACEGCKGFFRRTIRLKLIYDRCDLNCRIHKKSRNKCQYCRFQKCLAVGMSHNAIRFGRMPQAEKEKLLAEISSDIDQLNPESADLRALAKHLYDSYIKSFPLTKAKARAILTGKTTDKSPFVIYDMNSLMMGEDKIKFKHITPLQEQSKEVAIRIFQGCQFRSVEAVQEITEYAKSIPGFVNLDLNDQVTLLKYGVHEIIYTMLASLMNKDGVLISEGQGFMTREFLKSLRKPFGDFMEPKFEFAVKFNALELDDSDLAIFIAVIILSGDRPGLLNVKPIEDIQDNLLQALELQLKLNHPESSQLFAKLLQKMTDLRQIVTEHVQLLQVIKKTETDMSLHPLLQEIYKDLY
In short: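 Multiplexed reporter transcription units in HepG2, 24 h dosing, reporter transcripts quantified by fluorescent RT-PCR and capillary electrophoresis. Increase over DMSO scored.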

Measured: AC50

CC(O)CN(CCN(CC(C)O)CC(C)O)CC(C)O (stereo not drawn)
not listed: [17] | [18]
inactive: all other assays above

C[C@](N)(Cc1ccc(O)c(O)c1)C(=O)O
not listed: [15] | [16] | [17] | [18]
inactive: all other assays above

CC(C)(O)c1coc(S(=O)(=O)NC(=O)Nc2c3c(cc4c2CCC4)CCC3)c1
active: [15] 19.3 µM
not listed: [11] | [13] | [18]
inactive: all other assays above

O=C1CCC(N2C(=O)c3ccccc3C2=O)C(=O)N1 (stereo not drawn)
not listed: [13] | [15] | [16] | [17]
inactive: all other assays above

Fc1ccccc1[C@@H](F)COC1CCC(Nc2ncnc3[nH]ncc23)CC1 (stereo partly drawn)
active: [2] 25.4 µM | [4] 6.77 µM | [7] 35.2 µM | [8] 15.2 µM | [10] 23.6 µM | [14] 29.3 µM
not listed: [13] | [16] | [17] | [18]
inactive: all other assays above

C=CC(=C)CCC=C(C)C
not listed: [11] | [13] | [17] | [18]
inactive: all other assays above

CN(C)c1ccc(Cc2ccc(N(C)C)cc2)cc1
active: [1] 180 µM | [3] 37.9 µM | [4] 78.2 µM | [5] 56.7 µM | [11] 58.5 µM | [14] 13.4 µM
not listed: [16] | [18]
inactive: all other assays above

CCCCCCCCCCCCc1ccccc1
active: [10] 26.6 µM
not listed: [13] | [17] | [18]
inactive: all other assays above
